Compounds with a hit are over-represented: about 7.5% of the library has one in this group of screens.
Gal4-VP16 FLuc: counter-screen for ROR gamma inhibitors: Gal4-VP16 reporter; Drosophila S2 Gal4-VP16 UAS-luciferase, luminescence, 20 h; Potency, µM (titrated, usually from 53.6 µM), actives largely listed as inhibitors; actives 3.5% (n = 310,000);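 note: Gal4-VP16 expression switched on by copper sulfate through the metallothionein promoter; nearly all actives have a fitted effect of over 50% in size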
TSHR antagonist: blocks TSH signaling through the human TSH receptor; TSHR-expressing cells, TSH-stimulated cAMP HTRF, 2 h; stronger effect = lower value; actives 0.2% (n = 330,000); activity change, negative = inhibition, % at 11.5 µM;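 active = activity change below a set negative limit, meaning inhibition stronger than a set level, cut at about -70% in these data; inconclusive = activity change between two set negative limits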
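Freshly harvested TSHR cells receive pin-tooled compound, then EC80 TSH at 4nM final. After 2 hours at 37 deg C, antibody in lysis buffer and cAMP-d2 are added; 30 minutes at ambient temperature precede the HTRF read.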
ELG1 repair inh: ELG1-dependent DNA repair inhibition. HEK293T ELG1-luciferase reporter, luminescence, 16 h; DNA damage induced by 5-fluorouridine. actives 2.3% (n = 330,000). Potency, µM (series often up to 46.1 µM), usual class: inhibitors; note: nearly all actives have a fitted effect of over 55% in size
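5-Fluorouridine DNA damage + compound/DMSO, 2,000 cells/well, 16 h, 37 °C/5% CO2. ONE-Glo, 30 min RT, luminescence. Readout = decrease in reporter signal.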
B2AR arrestin: beta2AR (human) beta-arrestin recruitment activity | actives 0.02% (n = 330,000) | Potency, µM (doses to about 46.1 µM), most hits filed as activators | beta-arrestin recruitment to beta2AR, cell-based reporter | AID 492947 | P07550; note: nearly all actives have a fitted effect of over 65% in size
Target sequence (P07550 whole entry, looked up): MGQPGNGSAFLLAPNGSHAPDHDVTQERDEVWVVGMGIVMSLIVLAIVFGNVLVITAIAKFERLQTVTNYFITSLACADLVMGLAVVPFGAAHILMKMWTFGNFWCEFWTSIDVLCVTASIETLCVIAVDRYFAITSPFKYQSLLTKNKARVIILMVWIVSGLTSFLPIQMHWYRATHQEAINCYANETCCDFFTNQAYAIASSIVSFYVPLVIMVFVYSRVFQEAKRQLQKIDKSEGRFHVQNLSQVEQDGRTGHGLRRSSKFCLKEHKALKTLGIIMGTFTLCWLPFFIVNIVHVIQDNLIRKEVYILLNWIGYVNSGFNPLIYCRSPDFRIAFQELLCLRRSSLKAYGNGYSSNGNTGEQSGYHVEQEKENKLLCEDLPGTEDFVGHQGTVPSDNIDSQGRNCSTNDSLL
RORg inh: blocks mouse ROR gamma transcriptional activity | P51450 | Drosophila S2 Gal4-RORgamma UAS-luciferase reporter, 20 h | Potency, µM (doses to about 53.6 µM), actives largely listed as inhibitors | actives 5.4% (n = 310,000) | AID 2551; note: nearly all actives have a fitted effect of over 60% in size
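In this cell-based reporter format, copper sulfate (700 uM final) drives Gal4–ROR gamma fusion expression from a metallothionein promoter in Drosophila Schneider cells; compounds preincubated 1 hr, reporter read after 20 hr at ambient temperature.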
ELG1 FLuc counter: luciferase inhibition in cell-free luciferin readout for ELG1 hits; shares compounds with ELG1 repair inh; cell-free firefly luciferase luminescence counter-screen, ViewLux; Potency, µM (doses to about 46.1 µM), most hits filed as inhibitors; actives 3% (n = 350); AID 624247
ELG1-Luc inh: human ELG1 repair inhibition, luciferase-tagged ELG1 confirmation; shares compounds with ELG1 repair inh; HEK293T ELG1-luciferase levels, luminescence; cells co-treated with 5-fluorouridine; Potency, µM (titrated, usually from 46.1 µM), most hits filed as inhibitors; actives 68% (n = 670); note: nearly all actives have a fitted effect of over 55% in size
ELG1-Luc MMS: inhibits ELG1-dependent repair under MMS stimulation in HEK293T cells | shares compounds with ELG1 repair inh | HEK293T luciferase-tagged ELG1 level, MMS stimulated | Potency, µM (highest dose often 46.1 µM), most hits filed as inhibitors | actives 53% (n = 670) | AID 624249; note: nearly all actives have a fitted effect of over 60% in size
ELG1 5-FU: confirmation of ELG1 repair inhibitors: viability with 5FU; shares compounds with ELG1 repair inh; cell viability with 5-FU, ELG1-dependent repair; Potency, µM (top dose mostly 46.1 µM), hits mostly cytotoxic; 670 tested, under 10 active;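 note: ELG1-luc HEK293T cells cotreated with 5-fluorouridine at 10 µM final; viability measured 16 h after compound addition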
ELG1 MMS viab: confirmation of ELG1 repair inhibitors: viability with MMS; shares compounds with ELG1 repair inh; Cell viability with MMS, ELG1-dependent DNA repair; Potency, µM (top dose mostly 46.1 µM), most hits filed as cytotoxic; actives 33% (n = 670); AID 624251;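 note: ELG1-luc HEK293T cells co-treated with 10 µM MMS; viability read 16 h after compound addition; nearly all actives have a fitted effect of over 60% in size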
Cell viab unstim: affects unstimulated cell viability, ELG1 hit counter-screen; shares compounds with ELG1 repair inh; AID 624252; actives 8% (n = 900); cell viability counter-screen, unstimulated, luminescence; Potency, µM (doses to about 45.9 µM), usual class: cytotoxic;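 note: compound exposure lasted 16 hours before reading; nearly all actives have a fitted effect of over 55% in size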
FLuc enzyme: counter-screen for ELG1 repair inhibitors: firefly luciferase inhibition. actives 10% (n = 350). shares compounds with ELG1 repair inh. purified firefly luciferase, luminescence counter-screen. AID 624253. Potency, µM (series often up to 57.5 µM), most hits filed as inhibitors
Large screens that a line does not name were inactive (follow-up assays come after a bar, where shown). Unless noted, calls come from the whole dose curve; as a rule, active = well fitted curve in the direction sought with a large enough effect; inconclusive = small, poorly fitted or top-dose-only effect, or another doubt; inactive = no such curve, though single readings can be large; an effect the other way counts as inactive or inconclusive.

COc1ccc(NC(=O)C2CCN(c3ncnc4c3nc3n4CCCCC3)CC2)c(OC)c1	ELG1 repair inh 4.6µM | ELG1 FLuc counter inconclusive | ELG1-Luc inh 7.9µM | ELG1-Luc MMS 32µM | ELG1 5-FU inconclusive | ELG1 MMS viab inconclusive | Cell viab unstim inconclusive | FLuc enzyme inactive
CCOC(=O)c1cc(-c2cc(OC)c(OC)c(OC)c2)nc2c1c(=O)[nH]c(=O)n2Cc1ccccc1	none | ELG1 FLuc counter inactive | Cell viab unstim inconclusive | FLuc enzyme inactive
Cc1[nH]n(-c2nc(-c3ccc(Cl)cc3)cs2)c(=O)c1N=Nc1ccc(O)cc1	ELG1 repair inh 4.1µM | ELG1-Luc inh 16µM | ELG1-Luc MMS 16µM | ELG1 5-FU inconclusive | ELG1 MMS viab 28µM | Cell viab unstim inconclusive
Cc1ccc(S(=O)(=O)/N=C2\CN(C)C(=O)N2C)cc1	none
Cn1c(=O)c2c(nc(CN3CCc4ccccc4C3)n2Cc2ccccc2F)n(C)c1=O	ELG1 repair inh inconclusive | ELG1-Luc inh 8.9µM | ELG1-Luc MMS inactive | ELG1 5-FU inconclusive | ELG1 MMS viab inactive | Cell viab unstim inactive
c1ccc(COC[C@@H]2CO2)cc1	none (no result: TSHR antagonist, ELG1 repair inh, B2AR arrestin)
Cc1sc2ncn(CC(=O)NCCCN3CC(C)CC(C)C3)c(=O)c2c1S(=O)(=O)N1CC(C)CC(C)C1 (stereo not given)	none

Screening data: PubChem, National Center for Advancing Translational Sciences (NCATS)
